Test results taken from the supplement of paper PMC10849652.
Of roughly 7,900 targets only a part is listed; those with a hit were picked by preference. About 0.6% of all pairs of compound and target were hits.

Tests used:
Test in all cases: log2 fold change, soluble protein after heating vs DMSO (PISA); higher = thermal stabilisation; K562 cells, 10 uM, 30 min; active = over 0.2 and 3.5 SD of the protein, either way, in both replicates (recomputed)
saracatinib = compound: CN1CCN(CCOc2cc(OC3CCOCC3)c3c(Nc4c(Cl)ccc5c4OCO5)ncnc3c2)CC1 [saracatinib]
In short: (§1)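 Aliquots of K562 cells (2×10^6 cells/mL) treated with 10 μM compound for 30 min were heated for 3 min over 48°C-58°C. After pooling and extraction in PBS with 0.5% NP-40 at 4°C, soluble protein from a 21,000xg, 90 min spin was quantified by TMTpro 16plex LC-MS/MS with channel sums equalised. Thermal stability is expressed against control samples, from duplicates, as a log2 fold change.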

sotrastaurin = compound: CN1CCN(c2nc(C3=C(c4c[nH]c5ccccc45)C(=O)NC3=O)c3ccccc3n2)CC1 [sotrastaurin]
In short: as §1

alvocidib = compound: CN1CC[C@H](c2c(O)cc(O)c3c(=O)cc(-c4ccccc4Cl)oc23)[C@H](O)C1 [alvocidib]
In short: as §1

Tubastatin A = compound: CN1CCc2c(c3ccccc3n2Cc2ccc(C(=O)NO)cc2)C1 [Tubastatin A]
In short: as §1

[1] = compound: CNC(=O)C1=CC=CC=C1NC2=NC(=NC=C2Cl)NC3=C(C=C(C=C3)N4CCOCC4)OC
In short: as §1

defactinib = compound: CNC(=O)c1ccc(Nc2ncc(C(F)(F)F)c(NCc3nccnc3N(C)S(C)(=O)=O)n2)cc1 [defactinib]
In short: as §1

rucaparib = compound: CNCc1ccc(-c2[nH]c3cc(F)cc4c3c2CCNC4=O)cc1 [rucaparib]
In short: as §1

[2] = compound: CNc1nc(-c2ccc3c(N)n[nH]c3c2)cc(N2C[C@@H](C(=O)NC3CCCCC3)CC[C@H]2C)n1
In short: as §1

encorafenib = compound: COC(=O)N[C@@H](C)CNc1nccc(-c2cn(C(C)C)nc2-c2cc(Cl)cc(NS(C)(=O)=O)c2F)n1 [encorafenib]
In short: as §1

[3] = compound: COC(=O)[C@H](CCSC)NC(=O)C1=C(C=C(C=C1)NC[C@H](CS)N)C2=CC=CC=C2
In short: as §1

Measured: log2 fold change

SERPINA7 (UniProt P05543)
UniProt P05543, sequence (P05543 whole entry, looked up): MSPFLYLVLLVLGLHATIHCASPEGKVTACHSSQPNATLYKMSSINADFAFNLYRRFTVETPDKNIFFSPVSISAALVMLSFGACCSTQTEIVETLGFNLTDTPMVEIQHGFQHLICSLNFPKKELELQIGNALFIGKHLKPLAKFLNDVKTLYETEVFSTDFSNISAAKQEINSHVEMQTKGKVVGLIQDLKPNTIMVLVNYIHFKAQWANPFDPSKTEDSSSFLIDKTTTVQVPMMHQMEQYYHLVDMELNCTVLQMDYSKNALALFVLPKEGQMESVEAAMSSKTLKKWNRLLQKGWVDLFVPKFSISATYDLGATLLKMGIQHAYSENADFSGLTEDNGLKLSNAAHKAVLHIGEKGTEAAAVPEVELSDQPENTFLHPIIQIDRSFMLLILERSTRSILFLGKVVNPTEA
inactive: saracatinib 0.339 | sotrastaurin 0.395 | alvocidib 0.018 | Tubastatin A -0.169 | [1] 0.147 | defactinib 0.056 | rucaparib -0.145 | [2] 0.061 | encorafenib -0.085 | [3] 0.078

SH2D1B (UniProt O14796)
UniProt O14796, sequence (O14796 whole entry, looked up): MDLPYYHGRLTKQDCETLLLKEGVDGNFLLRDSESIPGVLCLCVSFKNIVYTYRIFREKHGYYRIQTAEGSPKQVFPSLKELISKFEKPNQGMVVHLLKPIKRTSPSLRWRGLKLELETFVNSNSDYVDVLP
active: saracatinib -1
inactive: sotrastaurin 0.05 | alvocidib -0.029 | Tubastatin A -0.046 | [1] -0.214 | defactinib -0.06 | rucaparib 0.045 | [2] -0.026 | encorafenib 0.295 | [3] 0.242

RPS6KA2 isoform 2 (UniProt Q15349)
UniProt Q15349, sequence (Q15349 whole entry, looked up): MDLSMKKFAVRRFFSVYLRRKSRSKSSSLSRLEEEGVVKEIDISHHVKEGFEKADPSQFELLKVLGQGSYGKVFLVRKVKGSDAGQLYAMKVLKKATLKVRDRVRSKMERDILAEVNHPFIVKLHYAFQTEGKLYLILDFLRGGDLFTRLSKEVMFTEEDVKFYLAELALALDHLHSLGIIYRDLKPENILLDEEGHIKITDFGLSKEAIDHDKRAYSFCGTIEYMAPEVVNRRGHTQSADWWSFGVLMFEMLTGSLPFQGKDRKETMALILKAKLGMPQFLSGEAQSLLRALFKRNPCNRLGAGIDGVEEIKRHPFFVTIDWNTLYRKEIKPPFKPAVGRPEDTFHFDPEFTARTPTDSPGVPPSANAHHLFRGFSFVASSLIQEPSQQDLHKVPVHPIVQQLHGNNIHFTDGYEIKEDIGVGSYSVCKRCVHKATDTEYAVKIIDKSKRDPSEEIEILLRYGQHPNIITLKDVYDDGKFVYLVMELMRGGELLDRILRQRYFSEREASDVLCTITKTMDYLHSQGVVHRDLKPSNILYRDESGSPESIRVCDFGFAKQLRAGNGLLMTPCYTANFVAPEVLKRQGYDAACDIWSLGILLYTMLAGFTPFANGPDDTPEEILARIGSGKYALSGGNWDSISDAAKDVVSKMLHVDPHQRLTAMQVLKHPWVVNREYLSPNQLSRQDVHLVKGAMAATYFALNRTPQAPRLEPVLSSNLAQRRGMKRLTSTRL
inactive: saracatinib 0 | sotrastaurin -0.049 | alvocidib -0.019 | Tubastatin A -0.01 | defactinib -0.209 | rucaparib -0.049 | [2] -0.08 | encorafenib 0.014 | [3] -0.009
active: [1] -0.422

RIOK3 (UniProt O14730)
UniProt O14730, sequence (O14730 whole entry, looked up): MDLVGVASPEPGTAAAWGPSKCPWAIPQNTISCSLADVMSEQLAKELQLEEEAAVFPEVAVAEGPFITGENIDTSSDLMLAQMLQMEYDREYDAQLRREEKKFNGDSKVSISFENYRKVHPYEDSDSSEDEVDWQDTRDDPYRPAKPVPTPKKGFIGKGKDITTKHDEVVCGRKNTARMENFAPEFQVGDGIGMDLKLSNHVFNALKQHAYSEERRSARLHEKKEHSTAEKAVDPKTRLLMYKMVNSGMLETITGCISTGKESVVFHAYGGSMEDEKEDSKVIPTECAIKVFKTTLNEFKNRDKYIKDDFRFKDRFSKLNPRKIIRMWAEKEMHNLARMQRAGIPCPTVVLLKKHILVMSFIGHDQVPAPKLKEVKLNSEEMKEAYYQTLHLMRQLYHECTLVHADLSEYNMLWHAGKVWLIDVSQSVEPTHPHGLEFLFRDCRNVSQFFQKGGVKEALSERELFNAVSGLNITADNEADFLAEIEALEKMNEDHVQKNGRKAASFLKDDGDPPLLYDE
inactive: saracatinib 0.029 | sotrastaurin -0.006 | alvocidib -0.002 | Tubastatin A 0.012 | [1] -0.029 | defactinib -0.01 | rucaparib -0.132 | [2] -0.039 | encorafenib -0.02 | [3] -0.002

RABGAP1L isoform 3 (UniProt Q5R372)
inactive: saracatinib 0.063 | sotrastaurin -0.042 | alvocidib -0.001 | Tubastatin A -0.059 | [1] 0.018 | defactinib -0.055 | rucaparib -0.05 | [2] -0.005 | encorafenib 0.078 | [3] 0.035

RPS14 (UniProt P62263)
inactive: saracatinib 0.027 | sotrastaurin -0.003 | alvocidib 0.166 | Tubastatin A 0.123 | [1] 0.056 | defactinib 0.113 | rucaparib 0.107 | [2] 0.069 | encorafenib 0.013 | [3] -0.084

RHOA (UniProt P61586)
UniProt P61586, sequence (P61586 whole entry, looked up): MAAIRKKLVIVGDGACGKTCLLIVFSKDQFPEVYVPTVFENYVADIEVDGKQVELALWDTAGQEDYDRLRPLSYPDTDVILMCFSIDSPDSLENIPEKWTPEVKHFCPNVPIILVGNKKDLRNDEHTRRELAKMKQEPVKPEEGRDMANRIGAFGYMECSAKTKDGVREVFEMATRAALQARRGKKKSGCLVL
inactive: saracatinib 0.079 | sotrastaurin -0.025 | alvocidib 0.018 | Tubastatin A -0.025 | [1] -0.029 | defactinib 0 | rucaparib 0.074 | [2] 0.012 | encorafenib -0.126 | [3] 0.08

RPS4X (UniProt P62701)
inactive: saracatinib -0.164 | sotrastaurin -0.017 | alvocidib 0.247 | Tubastatin A 0.123 | [1] 0.063 | defactinib 0.302 | rucaparib 0.185 | [2] 0.089 | encorafenib 0.08 | [3] 0.014

RRAGB (UniProt Q5VZM2)
UniProt Q5VZM2, sequence (Q5VZM2 whole entry, looked up): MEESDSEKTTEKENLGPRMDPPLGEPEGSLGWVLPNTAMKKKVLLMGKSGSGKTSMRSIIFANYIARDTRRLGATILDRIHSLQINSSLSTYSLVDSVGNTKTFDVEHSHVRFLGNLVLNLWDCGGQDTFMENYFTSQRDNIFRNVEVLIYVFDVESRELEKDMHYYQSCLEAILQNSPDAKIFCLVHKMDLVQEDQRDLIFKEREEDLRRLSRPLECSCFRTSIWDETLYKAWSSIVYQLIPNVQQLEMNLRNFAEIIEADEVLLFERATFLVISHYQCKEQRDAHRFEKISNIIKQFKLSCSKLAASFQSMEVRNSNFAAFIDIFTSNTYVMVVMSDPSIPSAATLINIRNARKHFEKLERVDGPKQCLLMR
inactive: saracatinib 0.076 | sotrastaurin 0.028 | alvocidib -0.029 | Tubastatin A -0.03 | [1] -0.01 | defactinib -0.075 | rucaparib -0.009 | [2] -0.009 | encorafenib 0.06 | [3] 0.084

RPS3 (UniProt P23396)
inactive: saracatinib -0.03 | sotrastaurin 0.031 | alvocidib 0.201 | Tubastatin A 0.094 | [1] 0.082 | defactinib 0.208 | rucaparib 0.097 | [2] 0.04 | encorafenib 0.045 | [3] 0.002

RPS3A (UniProt P61247)
inactive: saracatinib -0.034 | sotrastaurin 0.015 | alvocidib 0.171 | Tubastatin A 0.075 | [1] 0.105 | defactinib 0.192 | rucaparib 0.101 | [2] 0.069 | encorafenib 0.047 | [3] -0.018

RBM22 (UniProt Q9NW64)
UniProt Q9NW64, sequence (Q9NW64 whole entry, looked up): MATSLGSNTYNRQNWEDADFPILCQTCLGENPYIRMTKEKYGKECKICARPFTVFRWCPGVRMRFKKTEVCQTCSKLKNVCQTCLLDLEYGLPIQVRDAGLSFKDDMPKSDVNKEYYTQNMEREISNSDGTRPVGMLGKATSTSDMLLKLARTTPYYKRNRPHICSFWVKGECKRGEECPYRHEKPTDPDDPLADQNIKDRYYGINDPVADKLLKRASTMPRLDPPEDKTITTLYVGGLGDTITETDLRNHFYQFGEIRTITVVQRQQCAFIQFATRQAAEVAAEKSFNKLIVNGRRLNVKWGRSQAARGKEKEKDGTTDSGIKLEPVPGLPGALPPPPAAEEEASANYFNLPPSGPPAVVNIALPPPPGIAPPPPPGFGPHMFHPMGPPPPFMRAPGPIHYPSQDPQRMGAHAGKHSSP
inactive: saracatinib 0.016 | sotrastaurin -0.013 | alvocidib 0.081 | Tubastatin A -0.065 | [1] -0.037 | defactinib -0.05 | rucaparib 0.04 | [2] -0.155 | encorafenib 0.036 | [3] 0.012

SCCPDH (UniProt Q8NBX0)
inactive: saracatinib -0.063 | sotrastaurin 0.1 | alvocidib -0.057 | Tubastatin A -0.078 | [1] 0.206 | defactinib 0.121 | rucaparib -0.081 | [2] 0.183 | encorafenib -0.041 | [3] 0.002

RBM33 (UniProt Q96EV2)
UniProt Q96EV2, sequence (Q96EV2 whole entry, looked up): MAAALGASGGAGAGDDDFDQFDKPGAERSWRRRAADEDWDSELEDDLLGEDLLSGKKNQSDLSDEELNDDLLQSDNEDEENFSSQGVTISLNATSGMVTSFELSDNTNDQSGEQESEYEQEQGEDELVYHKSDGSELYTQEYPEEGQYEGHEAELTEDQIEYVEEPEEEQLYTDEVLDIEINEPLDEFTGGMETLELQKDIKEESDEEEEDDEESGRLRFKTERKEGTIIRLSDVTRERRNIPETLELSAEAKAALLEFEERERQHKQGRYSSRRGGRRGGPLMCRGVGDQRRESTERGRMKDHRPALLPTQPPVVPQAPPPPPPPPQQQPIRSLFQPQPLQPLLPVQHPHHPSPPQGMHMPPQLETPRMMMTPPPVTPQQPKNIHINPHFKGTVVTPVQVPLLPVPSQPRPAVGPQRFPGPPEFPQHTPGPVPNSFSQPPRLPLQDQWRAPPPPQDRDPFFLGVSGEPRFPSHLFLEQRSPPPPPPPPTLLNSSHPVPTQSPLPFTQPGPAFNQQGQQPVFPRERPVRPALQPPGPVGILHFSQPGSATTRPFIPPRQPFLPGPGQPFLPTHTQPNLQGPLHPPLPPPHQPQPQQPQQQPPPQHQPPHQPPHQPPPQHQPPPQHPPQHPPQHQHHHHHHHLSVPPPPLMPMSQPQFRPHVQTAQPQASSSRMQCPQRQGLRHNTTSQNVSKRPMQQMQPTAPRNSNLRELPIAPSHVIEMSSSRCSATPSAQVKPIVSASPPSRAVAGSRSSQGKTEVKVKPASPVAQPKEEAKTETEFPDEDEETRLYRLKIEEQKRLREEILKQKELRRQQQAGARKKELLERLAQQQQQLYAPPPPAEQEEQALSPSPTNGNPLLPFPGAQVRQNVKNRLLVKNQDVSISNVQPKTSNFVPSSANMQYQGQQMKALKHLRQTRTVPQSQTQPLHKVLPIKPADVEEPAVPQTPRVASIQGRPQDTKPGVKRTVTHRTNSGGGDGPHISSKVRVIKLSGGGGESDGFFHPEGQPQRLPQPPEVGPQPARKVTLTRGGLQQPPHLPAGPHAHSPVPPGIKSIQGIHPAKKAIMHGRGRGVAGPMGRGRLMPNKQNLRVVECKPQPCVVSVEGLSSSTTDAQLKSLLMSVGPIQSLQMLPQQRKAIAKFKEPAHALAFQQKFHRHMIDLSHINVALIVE
inactive: saracatinib 0.071 | sotrastaurin -0.017 | alvocidib -0.177 | Tubastatin A 0.007 | [1] -0.021 | rucaparib -0.017 | [2] -0.044 | encorafenib 0.02 | [3] 0.03
active: defactinib -0.273
